Data published in PubChem BioAssay (EPA / NIEHS).
Where “and” joins values, the source holds several entries; their conditions need not be identical. Equal values may be shown once. More than one record can exist for a structure, and the calls need not agree. Calls of active or inactive are those of the source. Rule for the calls: active = hit-call score of the fitted dose curve at least 0.9, where 1 is the maximum; inactive = score below 0.9.

read-out: Vascular cell adhesion molecule 1 (VCAM1), VCAM1 (gene 7412); assay: BSK_4H_VCAM1: BioMAP Diversity Plus: 4H Assay for Vascular cell adhesion molecule 1 (VCAM1) Biomarker Activity (AID 2283033); conditions: primary human endothelial cells (HUVEC); actives raise or lower the signal
Description: BSK_4H is a cell-based, multiplexed-readout assay that uses umbilical vein endothelium, a human vascular primary cell, with measurements taken at 24 hours after chemical dosing in a 96-well plate.BSK_4H_VCAM1 is an assay component measured in the BSK_4H assay. It measures VCAM-1 antibody related to regulation of gene expression using ELISA technology.Data from the assay component BSK_4H_VCAM1 was analyzed into 1 assay endpoint. This assay endpoint, BSK_4H_VCAM1, was analyzed with bidirectional fitting relative to DMSO as the negative control and baseline of activity. Using a type of binding reporter, gain or loss-of-signal activity can be used to understand changes in the signaling as they relate to the gene VCAM1. Furthermore, this assay endpoint can be referred to as a primary readout, because this assay has produced multiple assay endpoints where this one serves a signaling function. To generalize the intended target to other relatable targets, this assay endpoint is annotated to the cell adhesion molecules intended target family, where the subfamily is Immunoglobulin CAM.
The levels of cell surface (or secreted, indicated by the prefix "s") biomarker endpoints were measured by ELISA. Overt cytotoxicity to cells in confluent adherent cultures (all systems other than the BT system) was assessed by measuring total protein levels using sulforhodamine B (SRB) staining in parallel cultures at the time of biomarker measurements, indicated as SRB endpoints. For proliferation assays for adherent cell types, individual cell types are cultured at sub-confluence and relative cell numbers quantified by SRB staining at time points optimized for each system (48 h: 3C and CASM3C systems; 72 h: BT and HDF3CGF systems; 96 h: SAg system). SRB was performed by staining cells with 0.1% SRB after fixation with 10% TCA and reading wells at 560 nm.Viability and proliferation of PBMC (T cells) was quantified by Alamar Blue reduction for the SAg and BT systems. For PBMC viability (referred to as PBMC Cytotoxicity within the assay endpoint names), cells were plated (75,000/well in a 96-well plate) and then chemical samples added for 1 h before addition of activators, SEB and TSST-1 (20 ng/mL final concentration each). Cells were incubated for 90 h. Then, Alamar Blue (20 uL/well) (Invitrogen, Cat DAL1100) was added for 6 h, and the plates were read with a fluorescence microplate reader at 546/580 nm (excitation/emission). For PBMC proliferation, cells were plated and activated as above but incubated for only 16 h prior to addition of Alamar Blue. Plates were read after 6 h.

outcome, inactive:
CNS(=O)(=O)c1cc(C(=O)N2CCC(CCN3C4CCC3CC(n3c(C)nc5ccccc53)C4)(c3cccc(F)c3)CC2)c(Cl)cc1F (stereo not given), CCCCC(CC)COC(=O)c1ccc(C(=O)OCC(CC)CCCC)cc1 (stereo not given), COCCOCCOCCOC, C=CCCCCCCCCC(=O)O, C1N2CN3CN1CN(C2)C3, CC[C@H]1OC(=O)[C@H](C)[C@@H](O[C@H]2C[C@@](C)(OC)[C@@H](O)[C@H](C)O2)[C@H](C)[C@@H](O[C@@H]2O[C@H](C)C[C@H](N(C)C)[C@H]2O)[C@](C)(O)C[C@@H](C)C(=O)[C@H](C)[C@@H](O)[C@]1(C)O, Nc1cccc(N)c1, Cn1cnc([N+](=O)[O-])c1Sc1ncnc2nc[nH]c12, CC(C)=CCC/C(C)=C/CO, CN(C)c1ccc(Cc2ccc(N(C)C)cc2)cc1, CCNc1ccccc1, Cc1ccc(S(=O)(=O)O)cc1C, O=C(O)c1cccc(N(Cc2cccnc2)c2ccc(OC(F)F)c(OC(F)F)c2)c1, CNCc1ccc(NC(=O)c2c[nH]c3c2C(=O)CCC3)cc1, CC[C@H]1CC[C@H](NCc2cc3c(cc2OC)[C@H]2C[C@H]2C(=O)N3C)[C@H](c2ccccc2)N1, COC(=O)c1ccccc1O, Cc1ccc(N)cc1O, CC(=O)OCCC(C)C, O=C1CCC(N2C(=O)c3ccccc3C2=O)C(=O)N1 (stereo not given), CC(C)CC(C)(O)C#CC(C)(O)CC(C)C (stereo not given), Fc1ccccc1[C@@H](F)COC1CCC(Nc2ncnc3[nH]ncc23)CC1 (stereo not given in full), COC(=O)c1c(Cl)c(Cl)c(C(=O)OC)c(Cl)c1Cl, CC(=O)OC[C@H]1O[C@@](COC(C)=O)(O[C@H]2O[C@H](COC(C)=O)[C@@H](OC(C)=O)[C@H](OC(C)=O)[C@H]2OC(C)=O)[C@@H](OC(C)=O)[C@@H]1OC(C)=O, CC(C)=CCCC(C)CCO (stereo not given), CC(C)(O)c1coc(S(=O)(=O)NC(=O)Nc2c3c(cc4c2CCC4)CCC3)c1, CCn1nc(Cc2ccccc2)cc1C1CCN(C[C@H]2C[C@H](N(C)[C@@H](C(=O)O)C(C)C)C[C@@H]2c2cccc(F)c2)CC1, COc1ccc(-n2nc(C(F)F)cc2-c2ccc(S(C)=O)cc2)cc1 (stereo not given), COC(=O)CC(=O)OC, CC(C)=CCC/C(C)=C\CO, CCCC(=O)OCC, COCCOc1cc2cc(C(=O)NC3CCN(C(C)C)CC3)n(CC(=O)Nc3ccc(Cl)cn3)c2cn1, O=P(OC(CCl)CCl)(OC(CCl)CCl)OC(CCl)CCl

AC50, active:
Clc1nc(Cl)c(Cl)c(Cl)c1Cl 20 µM, Cc1[nH]cnc1C[C@H]1CCc2c(C)c3ccccc3n2C1=O 28.9 µM, On1ccccc1=S 14.8 µM, CCOc1cccc(-n2cc(C(=O)N3CCN(c4cc(C(=O)O)c5ccccc5c4)CC3)nc2-c2ccc(C)cc2)c1 29.9 µM, Cn1cnc([N+](=O)[O-])c1Sc1ncnc2nc[nH]c12 8.19 µM and 9.52 µM, CC(C)c1cccc(C(C)C)c1N1C(=O)c2ccc(O)cc2C1=O 29.4 µM, O=C(CCCCCCCCc1cccnc1)N1CCC(C=C(c2ccccc2)c2ccccc2)CC1 12.7 µM, O=C(OC[C@H]1O[C@@H](OC(=O)c2cc(O)c(O)c(OC(=O)c3cc(O)c(O)c(O)c3)c2)[C@H](OC(=O)c2cc(O)c(O)c(OC(=O)c3cc(O)c(O)c(O)c3)c2)[C@@H](OC(=O)c2cc(O)c(O)c(OC(=O)c3cc(O)c(O)c(O)c3)c2)[C@@H]1OC(=O)c1cc(O)c(O)c(OC(=O)c2cc(O)c(O)c(O)c2)c1)c1cc(O)c(O)c(OC(=O)c2cc(O)c(O)c(O)c2)c1 9.44 µM
